About 83,000 compounds went through this panel and 20% of them were active in at least one assay; those are over-represented in the sample as a whole.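 Testing used 96-well plates and a 48-hour single-concentration exposure. Example: -40 means 40% of the starting cells died.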 Unmarked numbers belong to inactive results. Activity calls are given as the source filed them. Rule for the calls: active = growth percent below 10; inactive = the rest.
These compounds were tested on UACC-62 melanoma (assay: NCI-60 one-dose screen, 48 h (100 = growth as untreated, 0 = no growth, -100 = all killed)). Conditions: 10 µM unless noted.
CCCCC1COc2cccc3c(SCC(=O)N(C)c4cccc(Cl)c4)cc[n+]1c23 (centres undefined) showed a growth of 101%.
COc1ccc(-c2c(N)n[nH]c2-c2ccccc2O)cc1OC showed a growth of 99%.
Work on CCOC(=O)c1sc(-c2ccc(OS(=O)(=O)c3ccc(C(C)(C)C)cc3)c(C=O)c2)nc1C yielded a growth of 46.1%.
Cc1nc(Nc2ccc(NC(=S)Nc3ccccc3)cc2)nc2nc(Nc3ccc(S(=O)(=O)O)cc3)[nH]c(=O)c12 showed a growth of 105%.
With COc1ccc(/C=C2\COc3ccc(O)cc3C2=O)c(OC)c1 the growth was 50%.
Work on COc1ccc(/C(C)=C(\c2ccc(Cl)cc2)c2ccc(OCCCN(C)C)cc2)cc1F yielded a growth of 45.7%.
Work on Cc1nc(Nc2ccc(NC(=S)Nc3ccccc3)cc2)c2ccccc2n1 yielded a growth of 95.1%.
In the case of C=C1C(=O)O[C@H]2[C@H]1CC/C(COC(=O)/C=C\C(=O)NCc1ccc(Cn3c(=O)sn(-c4ccc(OC)cc4)c3=O)cc1)=C\CC[C@@]1(C)O[C@@H]21, the growth is reported as -99.6% (active).
With CN(C)CCn1cc(-c2ccc3c(Nc4ccc(CC(=O)Nc5cccc(F)c5)cc4)ncnc3c2)cn1 the growth was -81.6% [30 µM] (active).
Compound COc1cc(/C=C/c2nc(Nc3ccc(S(=O)(=O)Nc4cc(C)on4)cc3)c3ccccc3n2)ccc1O has a growth of 46.6%.
For COc1ccc(/C(C)=C(\c2ccc(Cl)cc2)c2ccc(OCCN3CCCC3)cc2)cc1F, the growth was -30.2% (active).
With Cc1nc(Nc2ccc(S(=O)(=O)Nc3cc(C)on3)cc2)c2ccccc2n1 the growth was 98.2%.
COc1ccc(OC)c(/C=C2\COc3ccc(O)cc3C2=O)c1 showed a growth of 84.3%.
With CCN(CC)CCOc1ccc(/C(=C(\C)c2ccc(F)c(OC)c2)c2ccc(Cl)cc2)cc1 the growth was -44.8% (active).
With O[C@H]1CO[C@H]2[C@@H]1OC[C@@H]2Oc1ccc(Nc2ccnc(Nc3ccc(O[C@H]4CO[C@H]5[C@@H]4OC[C@@H]5O)c(Cl)c3)n2)cc1Cl the growth was -74% (active).
With CC(=O)Nc1ccc(-c2cc3c(NCc4ccc(F)cc4)ncnc3s2)cc1 the growth was 73%.
C/C(Cc1ccc(Cl)cc1)=C(/c1ccc(Cl)cc1)c1ccc(OCCN(C)C)cc1 gave a growth of 82%.
With C=C1C(=O)O[C@H]2[C@H]1CC/C(COC(=O)/C=C\C(=O)NCc1ccc(Cn3c(=O)sn(CCCC)c3=O)cc1)=C\CC[C@@]1(C)O[C@@H]21 the growth was -97.4% (active).
In the case of Cc1nc(Nc2cccc(NC(=O)Nc3ccc(Cl)cc3)c2)c2ccccc2n1, the growth is reported as 76.4%.
In the case of COc1ccc(/C=C2\COc3ccc(O)c(O)c3C2=O)c(OC)c1, the growth is reported as 47.8%.
In the case of CCN(CC)CCOc1ccc(/C(=C(\C)c2ccc(OC)c(F)c2)c2ccc(Cl)cc2)cc1, the growth is reported as 60.1%.
C=C1C(=O)O[C@H]2[C@H]1CC/C(COC(=O)/C=C\C(=O)NCc1ccc(Cn3c(=O)sn(-c4ccc(C#N)cc4)c3=O)cc1)=C\CC[C@@]1(C)O[C@@H]21 was tested, and the growth was -99.4% (active).
CN(C)CCN1C(=O)c2cccc3c(-c4ccc(-c5nc6c7ccccc7c7ccccc7c6[nH]5)cc4)ccc(c23)C1=O showed a growth of 112%.
Compound c1ccc([P+](CCCc2n(Cc3ccc4ccccc4c3)c3ccccc3[n+]2Cc2ccc3ccccc3c2)(c2ccccc2)c2ccccc2)cc1 has a growth of 37.8%.
CCCCS(=O)(=O)Oc1ccc(-c2nc(C)c(C(=O)OCC)s2)cc1C=O gave a growth of 64.6%.
CCCCN(Cc1ccc(C(=O)NO)cc1)C(=O)Nc1ccc(OCCCCCCCCCn2cc(CCCCC(=O)N[C@H](C(=O)N3C[C@H](O)C[C@H]3C(=O)NCc3ccc(-c4scnc4C)cc3)C(C)(C)C)nn2)cc1 showed a growth of 35.9%.
Work on COc1ccc(/C(C)=C(\c2ccc(Cl)cc2)c2ccc(OCCN3CCCCCC3)cc2)cc1F yielded a growth of 48.2%.
C=C1C(=O)O[C@H]2[C@H]1CC/C(COC(=O)/C=C\C(=O)NCc1ccc(Cn3c(=O)sn(-c4ccc(Cl)cc4)c3=O)cc1)=C\CC[C@@]1(C)O[C@@H]21 was tested, and the growth was -97.6% (active).
O[C@H]1CO[C@H]2[C@@H]1OC[C@@H]2Oc1ccc(Nc2nc(Nc3ccc(F)c(Cl)c3)ncc2F)cc1Cl was tested, and the growth was 89.4%.
O=C(CCc1nc(-c2cccc(Cl)c2)no1)Nc1ccccn1 showed a growth of 91%.
Work on COc1ccc(Cn2cnc3cc(C(=O)Nc4cccc5ccccc45)ccc32)c(OC)c1 yielded a growth of 14.8% [30 µM].
Compound Cc1nc(Nc2ccc(N)cc2)c2ccccc2n1 has a growth of 98.5%.
In the case of COc1cccc(/C=C2\COc3ccc(O)cc3C2=O)c1OC, the growth is reported as 71%.
For CC(C)c1ccc(NC(=O)Cc2ccc(Nc3ncnc4cc(-c5cnn(CCN(C)C)c5)ccc34)cc2)cc1, the growth was -89.1% [30 µM] (active).
O=C1c2cccc3c(-c4ccc(-c5nc6c7ccccc7c7ccccc7c6[nH]5)cc4)ccc(c23)C(=O)N1CCN1CCNCC1 was tested, and the growth was 106%.
For O=C1/C(=C/c2ccc([N+](=O)[O-])cc2)COc2ccc(O)c(O)c21, the growth was -19.2% (active).
Cn1ccnc1C(=O)/C=C/c1ccc(C(=O)Nc2ccc(S(F)(F)(F)(F)F)cc2)cc1 showed a growth of 53.5%.
COc1ccc(OC)c(C(=O)Nc2cccc(-c3cc(=O)c4ccccc4o3)c2)c1 showed a growth of 87.1%.
With C=C1C(=O)O[C@H]2[C@H]1CC/C(COC(=O)/C=C\C(=O)NCc1ccc(Cn3c(=O)sn(CCCI)c3=O)cc1)=C\CC[C@@]1(C)O[C@@H]21 the growth was -98.2% (active).

— PubChem BioAssay (NCI)
